19 compounds from the supplement of paper PMC10933113 can be followed below.

The structures appear in SMILES notation.

The test has as its system KeratinoSens (HaCaT ARE-luciferase) cells. The test is described as follows: Nrf2/ARE luciferase activation call in qHTS KeratinoSens assay (1 = active, 0 = inactive).
As to `CCn1cc[n+](C)c1.O=S(=O)([O-])C(F)(F)F`, the “Nrf2/ARE luciferase activation call” value is “not active ARE inducer (skin sensitizer alert) (inactive)”. For `Cc1ccsc1/C=C/C1=NCCCN1C.O=C(O)[C@@H](O)[C@@H](O)C(=O)O` the value was “not active ARE inducer (skin sensitizer alert) (inactive)”; for `CCCC[n+]1ccc(C)cc1.O=S(=O)([O-])C(F)(F)F`, “not active ARE inducer (skin sensitizer alert) (inactive)”; for `CC[N+]1(C)CCCC1.O=S(=O)([O-])C(F)(F)F`, “not active ARE inducer (skin sensitizer alert) (inactive)”. For `CC1(C)S[C@@H]2[C@H](NC(=O)Cc3ccccc3)C(=O)N2[C@H]1C(=O)O.CC1(C)S[C@@H]2[C@H](NC(=O)Cc3ccccc3)C(=O)N2[C@H]1C(=O)O.c1ccc(CNCCNCc2ccccc2)cc1` the value was “not active ARE inducer (skin sensitizer alert) (inactive)”; for `CCOCC(O)COc1ccc(NC(=O)CC[S+](C)C)cc1.Cc1ccc(S(=O)(=O)[O-])cc1` (centres undefined), “not active ARE inducer (skin sensitizer alert) (inactive)”; for `C[n+]1c2cc(N)ccc2cc2ccc(N)cc21.Nc1ccc2cc3ccc(N)cc3nc2c1.[Cl-]`, “active ARE inducer (skin sensitizer alert)”. Take `CCN(CC)C(=O)N1CCN(C)CC1.O=C(O)CC(O)(CC(=O)O)C(=O)O`: the “Nrf2/ARE luciferase activation call” value was “not active ARE inducer (skin sensitizer alert) (inactive)”.

As to `C[NH+](C)CCC(c1ccc(Cl)cc1)c1ccccn1.O=C([O-])/C=C\C(=O)O` (centres undefined), the “Nrf2/ARE luciferase activation call” value was “not active ARE inducer (skin sensitizer alert) (inactive)”.

For `CCn1cc[n+](C)c1.Cc1ccc(S(=O)(=O)[O-])cc1`, the “Nrf2/ARE luciferase activation call” value is “not active ARE inducer (skin sensitizer alert) (inactive)”. Consider `Nc1nc(N)nc(-c2cc(Cl)ccc2Cl)n1.O=C(O)/C=C\C(=O)O`, for which the “Nrf2/ARE luciferase activation call” value is “not active ARE inducer (skin sensitizer alert) (inactive)”.

For the compound `O=C(O)/C=C/C(=O)O.O=C1c2ccccc2C(=O)N1CCc1noc(-c2ccc(CN3CCCCCC3)s2)n1`, the “Nrf2/ARE luciferase activation call” value is “not active ARE inducer (skin sensitizer alert) (inactive)”. Next, `CCOCCn1c(N2CCCN(C)CC2)nc2ccccc21.O=C(O)/C=C/C(=O)O.O=C(O)/C=C/C(=O)O`: “not active ARE inducer (skin sensitizer alert) (inactive)”; `CN(C)CCOC(c1ccc(Cl)cc1)c1ccccn1.O=C(O)/C=C\C(=O)O` (centres undefined): “not active ARE inducer (skin sensitizer alert) (inactive)”; `CCCC[N+]1(C)CCCC1.O=S(=O)([O-])C(F)(F)F`: “not active ARE inducer (skin sensitizer alert) (inactive)”. With `CC(C)OC(=O)OCOP(=O)(CO[C@H](C)Cn1cnc2c(N)ncnc21)OCOC(=O)OC(C)C.O=C(O)C=CC(=O)O`, the “Nrf2/ARE luciferase activation call” value was “not active ARE inducer (skin sensitizer alert) (inactive)”. For `CC(C)(C)NC[C@H](O)COc1nsnc1N1CCOCC1.O=C(O)/C=C\C(=O)O` the value was “not active ARE inducer (skin sensitizer alert) (inactive)”. For `CC(C)NCC(O)COc1ccc(COCCOC(C)C)cc1.CC(C)NCC(O)COc1ccc(COCCOC(C)C)cc1.O=C(O)/C=C/C(=O)O` (centres undefined) the value was “not active ARE inducer (skin sensitizer alert) (inactive)”. For `CCN(C(=O)c1cc(C)cc(OC[C@H](C)Nc2ccncc2)c1)C(C)C.Cc1ccc(S(=O)(=O)O)cc1` the value was “not active ARE inducer (skin sensitizer alert) (inactive)”.
